Laboratory results published in PubChem BioAssay (NCI).
Compounds without any hit were thinned out: in the full panel of roughly 83,000, 20% have a hit.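 96-well plates, one dose, 48 hours. Percent growth reported; active if below 10.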 A number with no mark means an inactive call. The source made the active and inactive calls.

Key:
Assay in all cases: NCI-60 one-dose screen, 48 h (100 = growth as untreated, 0 = no growth, -100 = all killed)
Details in all cases: 10 µM unless noted
NCI-H23 lung = test system: NCI-H23 lung
NCI-H226 lung = test system: NCI-H226 lung
NCI-H322M lung = test system: NCI-H322M lung
NCI-H460 lung = test system: NCI-H460 lung
HOP-92 NSCLC = test system: HOP-92 NSCLC
NCI-H522 lung = test system: NCI-H522 lung
A549/ATCC NSCLC = test system: A549/ATCC NSCLC
786-0 renal = test system: 786-0 renal
COLO 205 colon = test system: COLO 205 colon
HOP-62 NSCLC = test system: HOP-62 NSCLC

For `N=C(N)c1ccc(-c2ccc(-c3ccc(Cl)cc3Cl)s2)cc1F`, the growth (NCI-H23 lung) was 18.9%, the growth (NCI-H226 lung) was 93.2% and the growth (NCI-H322M lung) was -43.8% (active). The growth (NCI-H460 lung) was -72.4% (active), the growth (HOP-92 NSCLC) was 43% and the growth (NCI-H522 lung) was -44.2% (active). The growth (A549/ATCC NSCLC) was -55.8% (active), the growth (786-0 renal) was -78.8% (active) and the growth (COLO 205 colon) was -47.2% (active).

With `CCN(CC)c1ccc(/C=N\NC(=O)c2cccc(Nc3ccnc(C(F)(F)F)c3)c2)c(O)c1` the growth (NCI-H23 lung) was 39.5%, the growth (NCI-H226 lung) was -3.12% (active) and the growth (NCI-H322M lung) was 33%. The growth (NCI-H460 lung) was 1.17% (active), the growth (HOP-92 NSCLC) was 20.6% and the growth (NCI-H522 lung) was 41.5%. The growth (A549/ATCC NSCLC) was 31.3%, the growth (786-0 renal) was 5.84% (active) and the growth (COLO 205 colon) was -0.627% (active).

For `CCOC(=O)NN1CC(O)=C(c2nc(-c3ccc(Br)cc3)cs2)C1=N`, the growth (NCI-H23 lung) was 101%, the growth (NCI-H226 lung) was 105% and the growth (NCI-H322M lung) was 112%. For the same molecule, the growth (NCI-H460 lung) was 111%, the growth (HOP-92 NSCLC) was 97.3% and the growth (NCI-H522 lung) was 92.1%. The growth (A549/ATCC NSCLC) was 88.1%, the growth (786-0 renal) was 111% and the growth (COLO 205 colon) was 112%.

For `COc1cc(/C=C2\CN(S(=O)(=O)c3ccc(C)cc3)C/C(=C\c3cc(CN4CCCCC4)c(O)c(OC)c3)C2=O)cc(CN2CCCCC2)c1O`, the growth (NCI-H23 lung) was -64% (active), the growth (NCI-H226 lung) was -52.5% (active) and the growth (NCI-H322M lung) was -74.4% (active). For the same molecule, the growth (NCI-H460 lung) was -72.5% (active), the growth (HOP-92 NSCLC) was -75.3% (active) and the growth (NCI-H522 lung) was -58% (active). For the same molecule, the growth (A549/ATCC NSCLC) was -84.9% (active), the growth (786-0 renal) was -65.4% (active) and the growth (COLO 205 colon) was -90.2% (active).

In the case of `Cc1cc(F)ccc1S(=O)(=O)Nc1cc(-c2c(O)ccc3ccccc23)c(O)c2ccccc12`, the growth (NCI-H23 lung) is reported as 16.7%, the growth (NCI-H226 lung) is reported as 47.3% and the growth (NCI-H322M lung) is reported as 79%. For the same molecule, the growth (NCI-H460 lung) was 16.3%, the growth (HOP-92 NSCLC) was 19.1% and the growth (NCI-H522 lung) was -36.2% (active). The growth (A549/ATCC NSCLC) was 20.4%, the growth (786-0 renal) was 76.2% and the growth (COLO 205 colon) was 14.3%.

`COc1cc(C(=O)/C=C/c2c(-c3cccs3)nc3ccccn23)cc(OC)c1OC` was tested, and the growth (NCI-H23 lung) was 14.1%, the growth (NCI-H322M lung) was -2.37% (active) and the growth (HOP-62 NSCLC) was 16.3%. For the same molecule, the growth (NCI-H460 lung) was -48.1% (active), the growth (HOP-92 NSCLC) was -1.12% (active) and the growth (NCI-H522 lung) was 1.24% (active). For the same molecule, the growth (A549/ATCC NSCLC) was 13.7%, the growth (786-0 renal) was 0.465% (active) and the growth (COLO 205 colon) was 2.79% (active).

Work on `CCOC(=O)/C=C/c1c(C)[nH]c(=O)[nH]c1=O` yielded a growth (NCI-H23 lung) of 81.2%, a growth (NCI-H322M lung) of 136% and a growth (HOP-62 NSCLC) of 93.7%. It also gave a growth (NCI-H460 lung) of 51.7%, a growth (HOP-92 NSCLC) of 114% and a growth (A549/ATCC NSCLC) of 97.2%. It also gave a growth (786-0 renal) of 114% and a growth (COLO 205 colon) of 92.6%.

`COC(=O)c1c2c(n3ccc(C)cc13)C(=O)c1ccccc1C2=O` was tested, and the growth (NCI-H23 lung) was 50.9%, the growth (NCI-H322M lung) was 22.1% and the growth (NCI-H460 lung) was 4.07% (active). The growth (HOP-92 NSCLC) was 76.7%, the growth (A549/ATCC NSCLC) was -41.6% (active) and the growth (786-0 renal) was 80.3%. It also gave a growth (COLO 205 colon) of 42.5%.
